# Measured values: ChEMBL document CHEMBL1961873, “Compounds: GSK PKIS; Assays: Nanosyn kinase panel” (2012)
# Assays:
# [1] = target: Glycogen synthase kinase-3 alpha (Homo sapiens) (UniProt P49840); settings: at 0.1 µM
# [2] = target: Glycogen synthase kinase-3 alpha (Homo sapiens) (UniProt P49840); settings: at 1 µM
# [3] = target: Glycogen synthase kinase-3 beta (Homo sapiens) (UniProt P49841); settings: at 0.1 µM
# [4] = target: Glycogen synthase kinase-3 beta (Homo sapiens) (UniProt P49841); settings: at 1 µM
# [5] = target: Homeodomain-interacting protein kinase 1 (Homo sapiens) (UniProt Q86Z02); settings: at 0.1 µM
# [6] = target: Homeodomain-interacting protein kinase 1 (Homo sapiens) (UniProt Q86Z02); settings: at 1 µM
# [7] = target: Homeodomain-interacting protein kinase 4 (Homo sapiens) (UniProt Q8NE63); settings: at 0.1 µM
# Homeodomain-interacting protein kinase 4 (Homo sapiens), sequence (Q8NE63 whole entry): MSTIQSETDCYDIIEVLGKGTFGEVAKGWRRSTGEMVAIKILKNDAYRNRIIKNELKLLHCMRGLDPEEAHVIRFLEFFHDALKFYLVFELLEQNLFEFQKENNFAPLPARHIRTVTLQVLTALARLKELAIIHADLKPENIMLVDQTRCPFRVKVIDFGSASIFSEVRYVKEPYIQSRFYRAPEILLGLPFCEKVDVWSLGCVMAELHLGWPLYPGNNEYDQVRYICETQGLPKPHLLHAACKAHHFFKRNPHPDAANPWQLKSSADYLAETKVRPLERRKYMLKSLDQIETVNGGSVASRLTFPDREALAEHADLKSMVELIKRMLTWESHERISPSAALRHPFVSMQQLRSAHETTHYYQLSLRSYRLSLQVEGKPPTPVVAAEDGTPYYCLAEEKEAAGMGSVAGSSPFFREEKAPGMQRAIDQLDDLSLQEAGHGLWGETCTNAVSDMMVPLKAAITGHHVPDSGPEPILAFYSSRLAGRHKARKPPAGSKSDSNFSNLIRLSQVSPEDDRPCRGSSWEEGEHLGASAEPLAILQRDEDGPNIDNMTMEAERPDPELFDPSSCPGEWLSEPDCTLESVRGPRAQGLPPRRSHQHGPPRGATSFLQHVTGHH
# [8] = target: Homeodomain-interacting protein kinase 4 (Homo sapiens) (UniProt Q8NE63); settings: at 1 µM
# [9] = target: Mitogen-activated protein kinase 9 (Homo sapiens) (UniProt P45984); settings: at 0.1 µM
# [10] = target: Mitogen-activated protein kinase 9 (Homo sapiens) (UniProt P45984); settings: at 1 µM
# [11] = target: Mitogen-activated protein kinase 1 (Homo sapiens) (UniProt P28482); settings: at 0.1 µM
# Mitogen-activated protein kinase 1 (Homo sapiens), sequence (P28482 whole entry): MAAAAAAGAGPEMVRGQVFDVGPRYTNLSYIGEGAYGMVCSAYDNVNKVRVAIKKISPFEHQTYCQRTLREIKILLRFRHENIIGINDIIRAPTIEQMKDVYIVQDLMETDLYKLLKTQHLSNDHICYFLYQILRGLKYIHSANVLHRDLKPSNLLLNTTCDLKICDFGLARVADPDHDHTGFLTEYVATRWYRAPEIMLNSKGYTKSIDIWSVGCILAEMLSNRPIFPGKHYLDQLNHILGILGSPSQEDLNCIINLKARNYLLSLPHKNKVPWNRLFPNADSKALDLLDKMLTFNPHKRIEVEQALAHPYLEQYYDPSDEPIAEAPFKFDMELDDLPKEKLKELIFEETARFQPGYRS
# [12] = target: Mitogen-activated protein kinase 1 (Homo sapiens) (UniProt P28482); settings: at 1 µM
# [13] = target: Mitogen-activated protein kinase 3 (Homo sapiens) (UniProt P27361); settings: at 0.1 µM
# [14] = target: Mitogen-activated protein kinase 3 (Homo sapiens) (UniProt P27361); settings: at 1 µM
# [15] = target: SRSF protein kinase 3 (Homo sapiens) (UniProt Q9UPE1); settings: at 0.1 µM
# [16] = target: SRSF protein kinase 3 (Homo sapiens) (UniProt Q9UPE1); settings: at 1 µM
# [17] = target: Mitogen-activated protein kinase 14 (Homo sapiens) (UniProt Q16539); settings: at 0.1 µM
# [18] = target: Mitogen-activated protein kinase 14 (Homo sapiens) (UniProt Q16539); settings: at 1 µM
# [19] = target: Mitogen-activated protein kinase 11 (Homo sapiens) (UniProt Q15759); settings: at 0.1 µM
# [20] = target: Mitogen-activated protein kinase 11 (Homo sapiens) (UniProt Q15759); settings: at 1 µM
# [21] = target: Mitogen-activated protein kinase 13 (Homo sapiens) (UniProt O15264); settings: at 0.1 µM
# [22] = target: Mitogen-activated protein kinase 13 (Homo sapiens) (UniProt O15264); settings: at 1 µM
# [23] = target: Mitogen-activated protein kinase 12 (Homo sapiens) (UniProt P53778); settings: at 0.1 µM
# [24] = target: Mitogen-activated protein kinase 12 (Homo sapiens) (UniProt P53778); settings: at 1 µM
# [25] = target: SRSF protein kinase 1 (Homo sapiens) (UniProt Q96SB4); settings: at 0.1 µM
# [26] = target: SRSF protein kinase 1 (Homo sapiens) (UniProt Q96SB4); settings: at 1 µM
# [27] = target: Phosphatidylinositol 4,5-bisphosphate 3-kinase catalytic subunit alpha isoform (Homo sapiens) (UniProt P42336); settings: at 0.1 µM
# [28] = target: Phosphatidylinositol 4,5-bisphosphate 3-kinase catalytic subunit alpha isoform (Homo sapiens) (UniProt P42336); settings: at 1 µM
# [29] = target: Phosphatidylinositol 4,5-bisphosphate 3-kinase catalytic subunit delta isoform (Homo sapiens) (UniProt O00329); settings: at 0.1 µM
# Phosphatidylinositol 4,5-bisphosphate 3-kinase catalytic subunit delta isoform (Homo sapiens), sequence (O00329 whole entry, canonical isoform): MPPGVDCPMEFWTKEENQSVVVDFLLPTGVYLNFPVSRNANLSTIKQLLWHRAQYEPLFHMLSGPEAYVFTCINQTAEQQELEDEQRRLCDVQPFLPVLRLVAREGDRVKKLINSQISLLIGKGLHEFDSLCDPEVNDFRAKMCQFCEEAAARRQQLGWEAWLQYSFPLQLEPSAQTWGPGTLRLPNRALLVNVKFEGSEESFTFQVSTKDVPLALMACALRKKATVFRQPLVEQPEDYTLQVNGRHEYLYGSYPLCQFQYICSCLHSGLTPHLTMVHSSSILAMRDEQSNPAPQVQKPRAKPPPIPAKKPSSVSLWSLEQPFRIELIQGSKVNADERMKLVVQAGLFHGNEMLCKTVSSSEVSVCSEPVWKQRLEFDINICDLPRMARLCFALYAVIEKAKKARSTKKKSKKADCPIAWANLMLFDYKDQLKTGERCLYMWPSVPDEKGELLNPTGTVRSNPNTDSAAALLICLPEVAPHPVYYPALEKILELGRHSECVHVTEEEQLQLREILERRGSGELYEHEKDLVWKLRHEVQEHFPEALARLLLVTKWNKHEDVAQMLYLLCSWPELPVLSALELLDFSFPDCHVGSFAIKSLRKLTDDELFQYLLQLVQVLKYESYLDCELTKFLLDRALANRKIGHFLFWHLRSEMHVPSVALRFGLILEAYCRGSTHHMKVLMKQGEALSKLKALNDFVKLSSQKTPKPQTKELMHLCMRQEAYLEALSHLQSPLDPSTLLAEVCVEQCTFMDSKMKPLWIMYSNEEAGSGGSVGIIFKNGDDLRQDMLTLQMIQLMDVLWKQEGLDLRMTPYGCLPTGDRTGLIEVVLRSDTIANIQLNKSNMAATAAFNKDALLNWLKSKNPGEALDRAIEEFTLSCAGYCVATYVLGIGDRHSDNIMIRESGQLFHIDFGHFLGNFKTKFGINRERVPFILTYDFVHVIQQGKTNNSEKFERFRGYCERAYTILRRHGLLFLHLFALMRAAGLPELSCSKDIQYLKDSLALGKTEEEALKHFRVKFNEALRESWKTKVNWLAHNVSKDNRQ
# [30] = target: Phosphatidylinositol 4,5-bisphosphate 3-kinase catalytic subunit delta isoform (Homo sapiens) (UniProt O00329); settings: at 1 µM
# [31] = target: Phosphatidylinositol 4-kinase beta (Homo sapiens) (UniProt Q9UBF8); settings: at 0.1 µM
# [32] = target: Phosphatidylinositol 4-kinase beta (Homo sapiens) (UniProt Q9UBF8); settings: at 1 µM
# [33] = target: Sphingosine kinase 1 (Homo sapiens) (UniProt Q9NYA1); settings: at 0.1 µM
# [34] = target: Sphingosine kinase 1 (Homo sapiens) (UniProt Q9NYA1); settings: at 1 µM
# [35] = target: Sphingosine kinase 2 (Homo sapiens) (UniProt Q9NRA0); settings: at 0.1 µM
# [36] = target: Sphingosine kinase 2 (Homo sapiens) (UniProt Q9NRA0); settings: at 1 µM
# [37] = target: Casein kinase II subunit alpha (Homo sapiens) (UniProt P68400); settings: at 0.1 µM
# Casein kinase II subunit alpha (Homo sapiens), sequence (P68400 whole entry, looked up): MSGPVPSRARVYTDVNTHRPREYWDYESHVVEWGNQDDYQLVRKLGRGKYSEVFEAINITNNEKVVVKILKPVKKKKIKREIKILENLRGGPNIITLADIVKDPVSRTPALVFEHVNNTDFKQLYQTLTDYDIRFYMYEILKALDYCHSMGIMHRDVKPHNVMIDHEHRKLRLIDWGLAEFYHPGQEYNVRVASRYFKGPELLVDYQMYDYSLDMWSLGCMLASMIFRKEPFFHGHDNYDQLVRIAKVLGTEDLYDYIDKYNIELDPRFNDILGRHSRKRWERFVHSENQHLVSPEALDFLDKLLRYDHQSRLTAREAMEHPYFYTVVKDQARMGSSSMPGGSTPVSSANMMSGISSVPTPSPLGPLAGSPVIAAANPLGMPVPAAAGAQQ
# [38] = target: Casein kinase II subunit alpha (Homo sapiens) (UniProt P68400); settings: at 1 µM
# [39] = target: Inhibitor of nuclear factor kappa-B kinase subunit alpha (Homo sapiens) (UniProt O15111); settings: at 0.1 µM
# [40] = target: Inhibitor of nuclear factor kappa-B kinase subunit alpha (Homo sapiens) (UniProt O15111); settings: at 1 µM
# [41] = target: Inhibitor of nuclear factor kappa-B kinase subunit beta (Homo sapiens) (UniProt O14920); settings: at 0.1 µM
# Inhibitor of nuclear factor kappa-B kinase subunit beta (Homo sapiens), sequence (O14920 whole entry): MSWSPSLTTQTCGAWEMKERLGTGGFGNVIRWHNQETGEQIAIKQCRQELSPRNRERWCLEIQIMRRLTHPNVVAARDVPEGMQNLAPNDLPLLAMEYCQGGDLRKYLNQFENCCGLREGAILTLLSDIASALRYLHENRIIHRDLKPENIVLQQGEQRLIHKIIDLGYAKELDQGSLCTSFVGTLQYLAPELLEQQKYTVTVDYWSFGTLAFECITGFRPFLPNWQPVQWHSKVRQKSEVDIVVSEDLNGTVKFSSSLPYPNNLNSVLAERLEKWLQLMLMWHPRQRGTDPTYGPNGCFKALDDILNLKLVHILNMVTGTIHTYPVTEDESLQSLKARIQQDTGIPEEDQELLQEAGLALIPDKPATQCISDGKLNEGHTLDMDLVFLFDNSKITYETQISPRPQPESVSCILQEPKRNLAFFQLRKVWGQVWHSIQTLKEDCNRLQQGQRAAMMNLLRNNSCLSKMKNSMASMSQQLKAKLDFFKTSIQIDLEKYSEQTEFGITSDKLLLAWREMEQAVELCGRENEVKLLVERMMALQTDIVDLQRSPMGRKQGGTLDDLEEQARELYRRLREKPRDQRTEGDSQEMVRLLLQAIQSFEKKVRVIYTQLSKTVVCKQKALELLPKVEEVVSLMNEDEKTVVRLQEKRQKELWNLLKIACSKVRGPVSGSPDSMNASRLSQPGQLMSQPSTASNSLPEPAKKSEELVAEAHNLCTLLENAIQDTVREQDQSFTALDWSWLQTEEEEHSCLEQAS
# [42] = target: Inhibitor of nuclear factor kappa-B kinase subunit beta (Homo sapiens) (UniProt O14920); settings: at 1 µM
# [43] = target: Inhibitor of nuclear factor kappa-B kinase subunit epsilon (Homo sapiens) (UniProt Q14164); settings: at 0.1 µM
# Inhibitor of nuclear factor kappa-B kinase subunit epsilon (Homo sapiens), sequence (Q14164 whole entry): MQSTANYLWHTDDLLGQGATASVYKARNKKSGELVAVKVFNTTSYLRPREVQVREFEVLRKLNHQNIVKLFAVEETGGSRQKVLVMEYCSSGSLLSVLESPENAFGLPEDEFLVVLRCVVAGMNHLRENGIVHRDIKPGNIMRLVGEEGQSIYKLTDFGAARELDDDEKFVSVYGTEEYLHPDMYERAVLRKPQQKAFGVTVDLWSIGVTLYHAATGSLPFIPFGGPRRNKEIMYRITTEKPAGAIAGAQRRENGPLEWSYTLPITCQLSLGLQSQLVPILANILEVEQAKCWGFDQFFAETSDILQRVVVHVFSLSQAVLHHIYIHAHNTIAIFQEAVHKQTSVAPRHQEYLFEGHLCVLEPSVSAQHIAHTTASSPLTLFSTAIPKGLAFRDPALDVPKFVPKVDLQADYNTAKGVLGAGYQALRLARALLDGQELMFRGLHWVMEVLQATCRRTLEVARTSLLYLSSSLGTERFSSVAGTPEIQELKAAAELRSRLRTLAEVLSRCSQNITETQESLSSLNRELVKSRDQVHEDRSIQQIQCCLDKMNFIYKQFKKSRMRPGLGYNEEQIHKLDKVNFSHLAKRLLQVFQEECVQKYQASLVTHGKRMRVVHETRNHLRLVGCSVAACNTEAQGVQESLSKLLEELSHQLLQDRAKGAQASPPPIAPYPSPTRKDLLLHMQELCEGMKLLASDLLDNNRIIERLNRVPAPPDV
# [44] = target: Inhibitor of nuclear factor kappa-B kinase subunit epsilon (Homo sapiens) (UniProt Q14164); settings: at 1 µM
# [45] = target: Serine/threonine-protein kinase Nek1 (Homo sapiens) (UniProt Q96PY6); settings: at 0.1 µM
# [46] = target: Serine/threonine-protein kinase Nek1 (Homo sapiens) (UniProt Q96PY6); settings: at 1 µM
# [47] = target: Serine/threonine-protein kinase Nek2 (Homo sapiens) (UniProt P51955); settings: at 0.1 µM
# [48] = target: Serine/threonine-protein kinase Nek2 (Homo sapiens) (UniProt P51955); settings: at 1 µM
# [49] = target: Serine/threonine-protein kinase Nek6 (Homo sapiens) (UniProt Q9HC98); settings: at 0.1 µM
# [50] = target: Serine/threonine-protein kinase Nek6 (Homo sapiens) (UniProt Q9HC98); settings: at 1 µM
# [51] = target: Serine/threonine-protein kinase Nek7 (Homo sapiens) (UniProt Q8TDX7); settings: at 0.1 µM
# [52] = target: Serine/threonine-protein kinase Nek7 (Homo sapiens) (UniProt Q8TDX7); settings: at 1 µM
# [53] = target: Serine/threonine-protein kinase Nek9 (Homo sapiens) (UniProt Q8TD19); settings: at 0.1 µM
# Serine/threonine-protein kinase Nek9 (Homo sapiens), sequence (Q8TD19 whole entry): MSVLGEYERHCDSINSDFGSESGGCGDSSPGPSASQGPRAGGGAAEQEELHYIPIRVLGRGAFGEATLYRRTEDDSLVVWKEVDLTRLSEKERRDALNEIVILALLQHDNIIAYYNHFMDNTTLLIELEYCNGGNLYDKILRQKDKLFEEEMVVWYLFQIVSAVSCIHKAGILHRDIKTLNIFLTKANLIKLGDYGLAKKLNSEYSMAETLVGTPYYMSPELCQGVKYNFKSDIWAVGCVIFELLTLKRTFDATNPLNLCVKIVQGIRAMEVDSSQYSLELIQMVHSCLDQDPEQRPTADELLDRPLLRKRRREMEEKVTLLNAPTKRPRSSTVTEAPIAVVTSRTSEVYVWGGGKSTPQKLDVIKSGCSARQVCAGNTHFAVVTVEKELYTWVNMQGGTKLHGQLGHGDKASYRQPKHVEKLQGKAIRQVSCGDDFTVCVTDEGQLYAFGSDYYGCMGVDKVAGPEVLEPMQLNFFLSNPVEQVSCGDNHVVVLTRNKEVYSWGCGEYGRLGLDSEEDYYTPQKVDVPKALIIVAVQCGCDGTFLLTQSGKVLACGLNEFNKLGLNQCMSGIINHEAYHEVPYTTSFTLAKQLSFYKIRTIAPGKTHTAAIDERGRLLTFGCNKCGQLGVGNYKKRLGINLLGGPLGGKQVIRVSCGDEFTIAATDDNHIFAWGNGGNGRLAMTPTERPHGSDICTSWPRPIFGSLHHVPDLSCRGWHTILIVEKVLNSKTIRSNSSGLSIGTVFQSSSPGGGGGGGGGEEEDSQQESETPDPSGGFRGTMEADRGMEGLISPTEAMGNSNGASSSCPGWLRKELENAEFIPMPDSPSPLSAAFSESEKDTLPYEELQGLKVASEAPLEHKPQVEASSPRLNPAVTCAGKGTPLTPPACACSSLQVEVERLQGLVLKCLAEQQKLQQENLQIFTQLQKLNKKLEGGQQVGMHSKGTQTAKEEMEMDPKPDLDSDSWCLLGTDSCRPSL
# [54] = target: Serine/threonine-protein kinase Nek9 (Homo sapiens) (UniProt Q8TD19); settings: at 1 µM
# [55] = target: Serine/threonine-protein kinase PLK1 (Homo sapiens) (UniProt P53350); settings: at 0.1 µM
# [56] = target: Serine/threonine-protein kinase PLK1 (Homo sapiens) (UniProt P53350); settings: at 1 µM
structure (smiles),measurement,setting,value
CNC(=O)Oc1cc(C)c(/C=C/c2cncc(C(=O)NC)c2)c(C)c1,inhibition,[1],1.71%
same,inhibition,[2],5.29%
same,inhibition,[3],1.23%
same,inhibition,[4],4.75%
same,inhibition,[5],-0.37%
same,inhibition,[6],1.2%
same,inhibition,[7],0.96%
same,inhibition,[8],3.81%
same,inhibition,[9],3.14%
same,inhibition,[10],2.28%
same,inhibition,[11],1.83%
same,inhibition,[12],2.04%
same,inhibition,[13],3.1%
same,inhibition,[14],2.72%
same,inhibition,[15],1.79%
same,inhibition,[16],1.43%
same,inhibition,[17],3.47%
same,inhibition,[18],3.16%
same,inhibition,[19],1.39%
same,inhibition,[20],2.35%
same,inhibition,[21],0.06%
same,inhibition,[22],2.61%
same,inhibition,[23],0.49%
same,inhibition,[24],1.7%
same,inhibition,[25],-1.34%
same,inhibition,[26],-4.31%
same,inhibition,[27],2.83%
same,inhibition,[28],2.08%
same,inhibition,[29],1.65%
same,inhibition,[30],0.21%
same,inhibition,[31],5.69%
same,inhibition,[32],3.41%
same,inhibition,[33],2.31%
same,inhibition,[34],0.63%
same,inhibition,[35],0.57%
same,inhibition,[36],19.7%
same,inhibition,[37],1.53%
same,inhibition,[38],0.66%
same,inhibition,[39],0.51%
same,inhibition,[40],-0.7%
same,inhibition,[41],3.06%
same,inhibition,[42],1.89%
same,inhibition,[43],2.27%
same,inhibition,[44],0.9%
same,inhibition,[45],2.1%
same,inhibition,[46],1.49%
same,inhibition,[47],2.52%
same,inhibition,[48],4.05%
same,inhibition,[49],-0.26%
same,inhibition,[50],1.16%
same,inhibition,[51],2.46%
same,inhibition,[52],2.99%
same,inhibition,[53],6.95%
same,inhibition,[54],4.01%
same,inhibition,[55],3.92%
same,inhibition,[56],2.75%
